Giardia kill: Giardia lamblia killing; AID 540267; Giardia lamblia trophozoite viability; activity change, % at 7.66 µM, hits read low; 0.15% of 340,000 active; in the data active = activity change below about -80%; inconclusive = between about -30% and that limit;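 also: parasites exposed to compound for two days anaerobically before the ATP read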
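Killing of trophozoites was scored by loss of ATP luminescence after a 48 hrs anaerobic exposure to compounds at 37 deg C, using 100 cells per well.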
HT1080 IDH1KD tx: HT-1080 IDH1 knockdown cell toxicity (counter line); HT-1080 IDH1 knockdown viability, ATP luminescence, 48 h; 2% of 360,000 active; Potency, µM (highest dose often 46.1 µM), actives largely listed as cytotoxic
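IDH1KD HT-1080 cells, 750/well, RPMI + 5% FBS; compound pinned after 2 h settling; 48 h, 37 °C; CellTiter-Glo luminescence; % activity normalised to DMSO and no-cell wells; curves fitted, classed by r2 and efficacy.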
TGFb inhibitor: inhibitors of TGF-b signaling | 1.2% of 410,000 active | Potency, µM (series often up to 46.1 µM), actives largely listed as inhibitors | HepG2 CAGA-GFP TGF-b/SMAD3 reporter, GFP fluorescence, 18 h; TGF-beta stimulated, 500 pg/mL final; also: nearly all actives have a fitted effect of over 65% in size
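GFP signal (ex488/em500-530) from TGF-beta-stimulated HEPG2 CAGA-GFP cells, 500 pg/mL final, 18 h at 37 degrees C in DMEM plus 1% FBS, normalized to unstimulated and DMSO-stimulated controls.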
HepG2 tox: kills HepG2 cells in TGF-b inhibitor counter-screen. 0.76% of 410,000 active. AID 588856. Potency, µM (titrated, usually from 46.1 µM), usual class: cytotoxic. HepG2 CAGA-GFP viability, ATP luminescence, 18 h
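HepG2 CAGA-GFP cells (1000/well, DMEM with 1% FBS) received compound, then TGF-beta at 500 pg/mL final, and were incubated 18 hours at 37 degrees C. Viability was read by CellTiter-Glo luminescence. Media-only wells were set as complete cell-killing and DMSO as no toxicity.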
IL-1B inflam inh: blocks inflammasome-driven IL-1 beta release. THP-1 LPS/ATP IL-1B secretion, AlphaLISA, 16 h; hits give low values. activity change, % at 57.5 µM. 4.7% of 360,000 active. AID 743279; in the data active = activity change below about -50%; inconclusive = mostly about -30% to -49%
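Secreted IL-1B measured by AlphaLISA bead assay after 16 h compound exposure of THP-1 cells; compounds (final up to 57.5 uM) added 1 h before LPS (250 ng/mL) and ATP (1.25 mM) stimulation; lower signal means less secretion.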
HT1080NT lethal: kills 2HG-producing HT-1080-NT fibrosarcoma cells | 1.6% of 360,000 active | Potency, µM (highest dose often 46.1 µM), most hits filed as cytotoxic | HT-1080-NT fibrosarcoma viability, CellTiter-Glo ATP luminescence, 48 h;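 also: NT is the 2HG producing partner of a matched IDH1 knockdown line; nearly all actives have a fitted effect of over 55% in size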
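HT-1080-NT; 750 cells/well; 5% FBS RPMI; 48 h compound, 37 degrees C; CellTiter-Glo luminescence; curve fitting and curve-class assignment.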
Of the large screens only hits and unclear results are named; the others gave an inactive call. Hits are enriched below; roughly 6.5% of the tested compounds scored in any of these assays. Unless noted, calls follow the shape of the dose curve; as a rule, active = well fitted curve in the direction sought with a large enough effect; inconclusive = small, poorly fitted or top-dose-only effect, or another doubt; inactive = no such curve, though single readings can be large; an effect the other way counts as inactive or inconclusive.

CC(Cc1ccccc1)/[N+]([O-])=C\c1ccc(C(F)(F)F)cc1 (centres undefined)	none
CC(C)OC(=O)Nc1ccc(N=C(N)N[N+](=O)[O-])cc1	none
N/C(=N/[N+](=O)[O-])N1CCN(C(=O)Oc2ccc([N+](=O)[O-])cc2)CC1	none
CC(=O)c1c(C)n(CC2CCCO2)c2ccc(O)cc12 (centres undefined)	none
CC(=O)Nc1ccccc1C(=O)OCc1ccc(C(=O)c2ccccc2)cc1	HT1080 IDH1KD tx inconclusive, IL-1B inflam inh -55, HT1080NT lethal inconclusive
CN(C)C(=O)Oc1c(Cl)cc(Cl)c2cccnc12	none
Oc1ccc(C2NCc3ccccc3-n3cccc32)cc1Cl (centres undefined)	none
Cc1nnc2ccc(-c3cccc(C(F)(F)F)c3)nn12	Giardia kill inconclusive
COc1ccc(OC(=O)N2C/C(=C/c3ccccc3)C(=O)/C(=C\c3ccccc3)C2)cc1	Giardia kill inconclusive, HT1080 IDH1KD tx 8.2µM, TGFb inhibitor inconclusive, IL-1B inflam inh -87, HT1080NT lethal 10µM
CC(C)N(C(=O)CCl)c1ccccc1	HT1080 IDH1KD tx inconclusive, IL-1B inflam inh -51, HT1080NT lethal 3.7µM
COc1cccc(C(=O)C2CN(C)CC2c2ccc(Cl)cc2)c1 (centres undefined)	IL-1B inflam inh -59
COc1ccc(C2=NCC(=O)N(CC(=O)NCc3ccco3)c3sc4c(c32)CCCC4)cc1OC	IL-1B inflam inh -56
O=P(O)(CCc1ccccn1)CN1CCCCC1	none
CNCC(O)c1cc(OCc2ccccc2)c(OCc2ccccc2)cc1F (centres undefined)	TGFb inhibitor inconclusive (no result: HT1080 IDH1KD tx, IL-1B inflam inh, HT1080NT lethal)
Cc1cc(N2CCN(S(=O)(=O)c3ccc(Cl)cc3)CC2)c2ccccc2n1	HT1080 IDH1KD tx inconclusive, TGFb inhibitor 14µM, HepG2 tox 10µM, IL-1B inflam inh -64, HT1080NT lethal inconclusive
O=C(Nc1ccc(Cl)cc1)O/N=C(\c1ccccc1)c1ccccn1	none
Cc1cccc(N2CCN(Cc3ccc4c(c3)OCO4)CC2)c1C	HT1080 IDH1KD tx inconclusive, TGFb inhibitor inconclusive
CCOC(=O)C1=C(N)Oc2c(c(=O)oc3ccccc23)C12C(=O)N(C)c1ccccc12 (centres undefined)	none
O=C(COc1ccc(Br)cc1)N1CCN(Cc2c[nH]c3ccccc23)CC1	TGFb inhibitor 11µM, IL-1B inflam inh inconclusive
O=C(Nc1ccc(Cl)c(C(F)(F)F)c1)NC1CC2CCCC(C1)N2Cc1ccccc1 (centres undefined)	HT1080 IDH1KD tx inconclusive, TGFb inhibitor 20µM, IL-1B inflam inh -106, HT1080NT lethal 18µM
C[C@]12CC[C@H]3C(CCC4(O)CC(O)CC[C@]34C=O)C1=CC[C@H]2c1ccc(=O)oc1 (some centres undefined)	HT1080 IDH1KD tx 5.8µM, TGFb inhibitor inconclusive, HepG2 tox 7.1µM, IL-1B inflam inh inconclusive, HT1080NT lethal 13µM
CC1CCCCC1n1c(-c2cccnc2)n[nH]c1=S (centres undefined)	none
CC1CN(c2ccc([N+](=O)[O-])c3cccnc23)CC(C)N1 (centres undefined)	Giardia kill -86
Cc1cc(N(CCCl)CCCl)ccc1C=NNC(=O)Cc1cc(=O)oc2cc(O)ccc12	IL-1B inflam inh -59
O=C(COc1ccc2ccccc2c1)N1CCN(Cc2c[nH]c3ccccc23)CC1	HT1080 IDH1KD tx inconclusive, TGFb inhibitor inconclusive, HepG2 tox 13µM
C=C1C(=O)OC2C1CCC(C)C1(O)C=CC(=O)C21C (centres undefined)	HT1080 IDH1KD tx inconclusive, TGFb inhibitor inconclusive, IL-1B inflam inh -109, HT1080NT lethal inconclusive
O=C(CCCc1ccc(N(CCCl)CCCl)cc1)NCc1ccccc1	HT1080 IDH1KD tx 23µM, HT1080NT lethal inconclusive (no result: Giardia kill)
O=[N+]([O-])c1ccc(N2CCCC2)c2ncccc12	none
CCN(CC)N=O	IL-1B inflam inh -97
Cc1cccc(C)c1-n1nnnc1C(c1cccc2ccccc12)N1CCC(n2c(=O)[nH]c3ccccc32)CC1 (centres undefined)	none (no result: Giardia kill)
CC(C)(C)n1nnnc1C(CCc1ccccc1)N1CCC2(CC1)C(=O)NCN2c1ccccc1 (centres undefined)	HT1080 IDH1KD tx inconclusive, TGFb inhibitor inconclusive, IL-1B inflam inh -60, HT1080NT lethal inconclusive (no result: Giardia kill)
COc1cc2[nH]c(=O)n(-c3ccc(C)cc3)c(=O)c2cc1OC	none
CC12CC[C@H]3[C@@H](CCC4(O)C[C@H](O)CCC34/C=N/NC(=O)c3ccccc3[N+](=O)[O-])C1(O)CCC2C1=CC(=O)OC1 (some centres undefined)	HT1080 IDH1KD tx inconclusive, IL-1B inflam inh inconclusive, HT1080NT lethal inconclusive
COc1ccc(-n2nnnc2C(c2cc3ccccc3o2)N2CCC(n3c(=O)[nH]c4ccccc43)CC2)cc1 (centres undefined)	HT1080 IDH1KD tx inconclusive, TGFb inhibitor inconclusive, HT1080NT lethal inconclusive (no result: Giardia kill)
CC(=O)O[C@H]1C[C@@H]2OC3C=C(C)CCC3(C)[C@@]1(C)[C@@]21CO1 (some centres undefined)	TGFb inhibitor 1.3µM, IL-1B inflam inh -100, HT1080NT lethal inconclusive (no result: HT1080 IDH1KD tx)
c1ccc(CNC2CCCCCCC2)cc1 (tested in a mixture with another compound)	IL-1B inflam inh -74
Cc1cc(=O)oc2cc(OCC(=O)N3CCN(Cc4ccc5c(c4)OCO5)CC3)ccc12	none
COc1ccc(CN2CCN(C(=O)COc3ccc4ccccc4c3)CC2)c(OC)c1	HT1080 IDH1KD tx inconclusive, IL-1B inflam inh inconclusive, HT1080NT lethal inconclusive
O=C1NC(=O)C(=Cc2ccc(OCCOc3ccc([N+](=O)[O-])cc3)cc2)C(=O)N1	IL-1B inflam inh -59
O=c1[nH]oc2c1CCNC2	none
CN1C[C@H](CNC(=O)OCc2ccccc2)C[C@@H]2c3cccc4c3c(cn4C)C[C@H]21	HT1080 IDH1KD tx 23µM, TGFb inhibitor inconclusive, IL-1B inflam inh inconclusive, HT1080NT lethal inconclusive
Cc1ccc(CN(Cc2ccccc2)C(=S)NCC(=O)N2CCC3(CC2)OCCO3)o1	TGFb inhibitor inconclusive
COc1cc([C@@H]2c3cc4c(cc3[C@H](OC(C)=O)[C@H]3COC(=O)[C@@H]23)OCO4)cc(OC)c1OC	TGFb inhibitor inconclusive (no result: HT1080 IDH1KD tx, IL-1B inflam inh, HT1080NT lethal)
COc1ccc(C(=O)C2CCCN(C3CSCCSC3)C2)c(C)c1 (centres undefined)	none
c1ccc2cc(C3N4CCCN34)ccc2c1 (centres undefined)	none
Cc1cccc(OP(=O)(Nc2cccnc2)Oc2cccc(C)c2)c1	none
COc1cc(C2c3cc4c(cc3CC3COC(=O)C32)OCO4)cc(OC)c1OC (centres undefined)	HT1080 IDH1KD tx 0.23µM, TGFb inhibitor inconclusive, HT1080NT lethal 0.37µM
COc1ccc(N/N=C/c2c(O)n(-c3cccc(C)c3)c(=O)[nH]c2=O)cc1	HT1080 IDH1KD tx 12µM, HT1080NT lethal 12µM
CCn1ccnc1CN1CCCC(C(=O)c2cccc(C(F)(F)F)c2)C1 (centres undefined)	none
